# Screens deposited in PubChem by National Center for Advancing Translational Sciences (NCATS).
# Most compounds without a hit are left out; they make up all but 11% or so of the library.
# L3MBTL1 inh = qHTS Assay for the Inhibitors of L3MBTL1; AlphaScreen L3MBTL1–H3K9me1 peptide binding; Potency, µM (titrated, usually from 57.1 µM), hits mostly inhibitors; Lethal(3)malignant brain tumor-like protein 1 (Homo sapiens), Q9Y468; actives 0.66% (n = 230,000); note: nearly all actives have a fitted effect of over 60% in size
#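 AlphaScreen assay: L3MBTL1 (50 nM final) was preincubated 30 min at room temperature with biotinylated H3(1-15)K9me1 peptide (75 nM final), then 30 min with library compounds; streptavidin donor and nickel chelate acceptor beads (10 ug/mL final) added, 30 min dark.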
# HP1b binding inh = HTS for Inhibitors of HP1-beta Chromodomain Interactions with Methylated Histone Tails; Chromobox protein homolog 1 (Homo sapiens), P83916; AlphaScreen HP1-beta / biotin-H3K9me3 peptide binding; Potency, µM (series often up to 114 µM), hits mostly inhibitors; actives 0.56% (n = 390,000); AID 540317, 2011; note: nearly all actives have a fitted effect of over 70% in size
#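 AlphaScreen: HP1-beta (50 nM) preformed 30 min with biotin-H3(1-18)K9me3 peptide (50 nM) in PBS pH 7.4, 0.01% Tween-20. Compound added for 30 min at RT, then streptavidin donor/nickel chelate acceptor beads (10 ug/mL) for 30 min.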
# JMJD2A Tudor = qHTS Assay for Inhibitors of JMJD2A-Tudor Domain; Lysine-specific demethylase 4A (Homo sapiens), O75164; AlphaScreen JMJD2A-Tudor / H3K4me3 peptide binding; Potency, µM (top dose mostly 114 µM), hits mostly inhibitors; actives 4.4% (n = 390,000); AID 504339, 2011; note: nearly all actives have a fitted effect of over 50% in size
# Target sequence (O75164 whole entry, looked up, the tested form may be a part): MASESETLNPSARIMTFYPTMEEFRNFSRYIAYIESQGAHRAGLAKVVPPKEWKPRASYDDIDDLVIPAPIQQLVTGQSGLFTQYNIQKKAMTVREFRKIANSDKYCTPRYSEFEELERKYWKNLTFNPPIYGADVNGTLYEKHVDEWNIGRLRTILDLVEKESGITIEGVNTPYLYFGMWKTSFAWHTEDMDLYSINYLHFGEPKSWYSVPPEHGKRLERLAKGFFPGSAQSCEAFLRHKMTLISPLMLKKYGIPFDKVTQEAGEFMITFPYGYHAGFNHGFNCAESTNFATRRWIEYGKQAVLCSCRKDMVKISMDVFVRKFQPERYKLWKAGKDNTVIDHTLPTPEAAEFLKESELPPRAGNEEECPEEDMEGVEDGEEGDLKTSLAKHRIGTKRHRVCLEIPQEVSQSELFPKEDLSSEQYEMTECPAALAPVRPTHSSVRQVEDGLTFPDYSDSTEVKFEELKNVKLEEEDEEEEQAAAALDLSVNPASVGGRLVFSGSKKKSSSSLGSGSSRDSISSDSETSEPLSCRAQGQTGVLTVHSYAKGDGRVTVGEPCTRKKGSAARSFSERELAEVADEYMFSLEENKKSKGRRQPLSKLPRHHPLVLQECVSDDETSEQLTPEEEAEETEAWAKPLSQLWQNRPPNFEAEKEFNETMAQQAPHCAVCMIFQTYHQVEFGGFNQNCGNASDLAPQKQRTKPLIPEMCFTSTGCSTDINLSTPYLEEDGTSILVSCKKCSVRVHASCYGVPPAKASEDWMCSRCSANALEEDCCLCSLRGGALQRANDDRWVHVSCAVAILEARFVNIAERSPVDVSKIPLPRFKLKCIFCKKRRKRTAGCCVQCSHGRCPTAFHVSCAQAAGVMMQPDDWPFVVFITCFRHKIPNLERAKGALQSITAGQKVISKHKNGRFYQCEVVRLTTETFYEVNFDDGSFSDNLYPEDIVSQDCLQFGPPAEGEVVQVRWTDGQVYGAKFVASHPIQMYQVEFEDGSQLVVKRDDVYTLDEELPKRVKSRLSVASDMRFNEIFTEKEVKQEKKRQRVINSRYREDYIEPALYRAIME
# BAZ2B inh = qHTS Assay for Inhibitors of BAZ2B; AlphaScreen BAZ2B-H3K14Ac peptide displacement; Potency, µM (top dose mostly 114 µM), actives largely listed as inhibitors; actives 4.4% (n = 360,000); AID 504333, 2011; Bromodomain adjacent to zinc finger domain protein 2B (Homo sapiens), Q9UIF8; note: nearly all actives have a fitted effect of over 60% in size
#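 BAZ2B (50 nM) with biotin-H3(5-23)K14Ac peptide (50 nM) in PBS pH 7.4, 0.01% Tween-20, preformed 30 min, then compound 30 min at room temperature; top concentration 110uM. AlphaScreen streptavidin donor/nickel chelate acceptor beads (10 ug/mL final), 20 min dark, signal read.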
# G9a block = qHTS Assay for Inhibitors of Histone Lysine Methyltransferase G9a | Histone-lysine N-methyltransferase EHMT2 (Homo sapiens), Q96KQ7 | G9a H3K9 monomethylation, AlphaScreen, 2 h | Potency, µM (titrated, usually from 102 µM), usual class: inhibitors | actives 8.8% (n = 350,000) | AID 504332, 2011; note: nearly all actives have a fitted effect of over 75% in size
#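 AlphaScreen read-out: biotin-H3K9 peptide (500 nM) methylation by 20 nM enzyme with 20 uM SAM, 2 h at room temperature after 15 min compound preincubation; anti-monomethyl H3K9 antibody plus donor/acceptor beads, 10 min dark.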
# Numbers stand for hits; n = inactive; u = inconclusive; x = no result given; [ ] = remark or other dose. Calls come from the whole dose curve; as a rule, active = well fitted inhibition curve with a large enough effect; inconclusive = small, poorly fitted or top-dose-only effect; inactive = no such curve, though single readings can be large or run the other way.
SMILES,L3MBTL1 inh,HP1b binding inh,JMJD2A Tudor,BAZ2B inh,G9a block
CC(=O)Nc1ccc2c(c1)Cc1cc(N3C(=O)C=CC3=O)ccc1-2,x,u,7.1µM,x,x
Cc1nnc(CN(C)C(=O)CC2C(=O)NCCN2Cc2ccccc2C)o1 (centres undefined),x,n,n,n,35µM
O=C1C2=C(C(c3ccccc3)=NCCN2)C(c2cccc([N+](=O)[O-])c2)N1c1ccccc1 (centres undefined),n,n,45µM,n,n
COc1ccc(S(=O)(=O)Nc2cc3c4c(c2)CC(=O)N4CCC3)cc1,n,n,n,n,32µM
CCN1c2ccccc2-c2nc(SCC(=O)NCc3ccccc3)ncc2S1(=O)=O,x,n,n,n,n
CC(OC(=O)c1cccc(N(C)C)c1)C(=O)N1CCc2ccccc2C1 (centres undefined),n,n,u,x,x
COc1ccc(C(=O)NCCc2c[nH]c3ccccc23)cc1S(=O)(=O)N1CCCCC1C (centres undefined),n,n,u,n,2.8µM
CCn1c(-c2nn(C)cc2Cl)n[nH]c1=S,n,n,6.3µM,n,10µM
CC(C)(Oc1ccc(C2CCCc3ccccc32)cc1)C(=O)O (centres undefined),x,x,x,x,n[12.7 µM]
COc1ccccc1C(=O)NCc1ccccc1,n,n,n,n,n
O=C(CSc1nc2scc(-c3ccco3)c2c(=O)n1-c1ccccc1)N1CCOCC1,n,n,n,n,n
O=C(O)COc1ccccc1/C=N/n1c(C2CCCCC2)n[nH]c1=S,x,n,25µM,n,8.9µM
Cc1cc(C)n(-c2nnc(C)n2/N=C/c2ccco2)n1,x,n,n,n,n
COc1ccc(N2CCN(CC(O)COC(c3ccc(F)cc3)c3ccc(F)cc3)CC2)cc1 (centres undefined),x,u,3.5µM,20µM,5.6µM
O=C(C1CCCCC1)N(Cc1cccnc1)c1nc2ccc(Cl)cc2s1,x,n,n,n,n
Cc1ccc[n+](CC(=O)c2ccc(-c3ccccc3)cc2)c1,n,n,n,n,n
COC(=O)c1nn(-c2ccc(OC)cc2)c(=O)c2c(N)sc(C)c12,n,u,u,u,10µM
Cc1ccc(-n2nc(C(=O)N3CCN(c4cc(Cl)ccc4C)CC3)c3c4ccccc4n(C)c3c2=O)cc1,x,n,n,x,n
COc1ccc(OC)c(Nc2nc(-c3sc(N)nc3C)cs2)c1,n,u,50µM,45µM,32µM
O=C(C1CC(c2ccccc2O)=NO1)N1CCc2ccccc2C1 (centres undefined),x,n,n,u,n
O=C(O)c1ccc(-c2ccc(-c3ccccc3)cc2)o1,x,x,x,x,35µM
NS(=O)(=O)c1ccc(Nc2nc3ccccc3nc2NS(=O)(=O)c2cccc([N+](=O)[O-])c2)cc1,u,n,u,u,31.6µM
CCN(CC)CCN(C(=O)c1ccco1)c1nc2c(C)c(C)ccc2s1,x,n,u,u,n
COc1ccc(C(=O)N/N=C/c2sc3ccccc3c2O)cc1,n,n,u,44.7µM,50.1µM
Cc1cccc2sc(NNC(=O)C3COc4ccccc4O3)nc12 (centres undefined),n,n,n,n,18µM
SMILES,L3MBTL1 inh,HP1b binding inh,JMJD2A Tudor,BAZ2B inh,G9a block
CC1CCCCC1NS(=O)(=O)c1ccc(S(=O)(=O)NCc2ccncc2)cc1 (centres undefined),n,n,n,u,18µM
CCN(C(=O)COC(=O)c1ccc2ccccc2n1)c1c(N)n(Cc2ccccc2)c(=O)[nH]c1=O,n,n,n,n,u
N#Cc1nc(-c2ccc(F)cc2)oc1NCc1cccc2c1OCO2,n,n,n,n,n
CN1CCC(N(C)CC(=O)Nc2ccc3c(c2)OC(F)(F)O3)CC1,n,u,2µM,44.7µM,x
COc1ccc(-c2cnc(SCC(=O)Nc3nc(C(C)(C)C)cs3)n2Cc2ccco2)cc1,n[11.4 µM],u,u,u,u
Cc1cc(O)c(Sc2ncn[nH]2)cc1NS(=O)(=O)c1ccc(Cl)cc1,n,n,n,n,n[12.7 µM]
COc1ccc(S(=O)(=O)NCC(c2ccco2)N2CCN(c3ccccc3F)CC2)cc1C (centres undefined),x,n,n,n,n
O=C1C(NS(=O)(=O)c2ccc(Br)cc2)=C(N2CCCCC2)C(=O)c2ccccc21,x,10µM,8.9µM,5µM,8.9µM
CC1CCN(C(CNS(=O)(=O)c2ccccc2)c2ccccc2)CC1 (centres undefined),n,n,n,n,n[2.33 µM]
CCn1c(C(=O)N2CCC(C(=O)N3CCN(c4cc(C)ccc4C)CC3)CC2)cc2sccc21,x,u,22.4µM,22.4µM,u
CCOc1ccccc1CNC(=O)C1CCN(C(=O)N2CC(CC)Oc3ccc(C)cc32)CC1 (centres undefined),x,n,n,u,n
O=C(/C=C/c1ccc(O)cc1)c1ccc(NC2=C(N3CCCCC3)C(=O)c3ccccc3C2=O)cc1,u,n,20µM,u,14µM
CCN(CC)CCSc1nnc2c3cc(F)ccc3n(CC)c2n1,x,n,n,u,n
COc1ccc(/C(C)=N/NC(=O)c2cccc(S(=O)(=O)N3CCCC3)c2)c(O)c1,6.3µM,n,u,2.8µM,n[2.33 µM]
O=C1/C(=C/c2ccccc2Cl)SC(=S)N1CCCC(=O)N(CCO)c1ccccc1,x,n,8.9µM,3.2µM,20µM
COc1ccccc1N1CCN(C(=O)COc2cccc3ccccc23)CC1,x,n,n,n,n
COC(=O)/C=C/S(=O)(=O)c1ccc(NC(C)=O)cc1,n,n,n,x,8.91µM
Cn1nc(CC#N)c2c(=N)n(N)cnc21,x,n,32µM,x,x
O=C(CN1CCN(c2ccccn2)CC1)N1c2ccccc2CCc2ccccc21,n,18µM,3.2µM,32µM,8.9µM
CCn1nc(C)c2c(-c3ccccc3)cc(=O)n(C(C)C(=O)NCc3ccccc3OC)c21 (centres undefined),x,n,n,n,n
CCOc1ccccc1NC(=O)c1nn(-c2ccc(C)cc2)c(=O)n(C)c1=O,x,n,n,n,n
CCOC(=O)Nc1c(C)n(C)n(-c2ccccc2)c1=O,n,n,n,n,n
CCC1(c2ccc(F)cc2)NC(=O)N(CC(=O)c2cc(C)n(C3CC3)c2C)C1=O (centres undefined),n,n,n,n,50µM
Cc1ncoc1C(=O)N1CCCC(N2CCN(c3ccccc3F)CC2)C1 (centres undefined),x,n,n,n,n
Cn1cnc(S(=O)(=O)N2CCC(C(=O)N3CCN(c4ccc(Cl)cc4)CC3)CC2)c1,x,n,n,n,n
